Only some compounds are listed: those with a hit (about 8.2% of all), similar ones and a draw of the others.
MCF10A rereplic = A quantitative high throughput screen for small molecules that induce DNA re-replication in MCF 10a normal breast cells. MCF 10A DNA re-replication, Hoechst nuclear intensity, 48 h. Potency, µM (series often up to 46.1 µM), for the others: at the highest dose activity, positive = re-replication, usual class: activators. 350,000 compounds, 2.9% hits; further: % of control where 0% means no effect; nearly all actives have a fitted effect of over 50% in size
KB-V1 MDR tox = qHTS assay for MDR1-selective chemotherapeutics: Primary screen using the drug-selected MDR subline cells KB-V1. KB-V1 MDR cells viability, CellTiter-Glo, 72 h. Potency, µM (top dose mostly 46.1 µM), actives largely listed as cytotoxic. 400,000 compounds, 3.4% hits. AID 1347076, 2019; further: on the % scale 0 is the no-effect control and ±100 the full control effect; nearly all actives have a fitted effect of over 60% in size
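Potencies derive from concentration-effect curves fitted to normalized luminescence (CellTiter-Glo) of KB-V1 cells treated for 72 h at 37 degrees C in phenol-red-free DMEM containing 10% FBS.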
ELG1 repair inh = qHTS screen for small molecules that inhibit ELG1-dependent DNA repair in human embryonic kidney (HEK293T) cells expressing luciferase-tagged ELG1; AID 504467, 2011; Potency, µM (top dose mostly 46.1 µM), for the others: top-dose activity change, negative = inhibition, hits mostly inhibitors; 330,000 compounds, 2.3% hits; HEK293T ELG1-luciferase reporter, luminescence, 16 h; DNA damage induced by 5-fluorouridine; further: on the % scale 0 is the no-effect control and ±100 the full control effect; nearly all actives have a fitted effect of over 55% in size
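Overnight (16 hr) co-exposure of 2,000 cells/well to 5-fluorouridine and compound at 37 °C preceded detection. Luciferase was quantified via ONE-Glo luminescence; loss of signal denotes inhibition.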
SW480 rereplic = A quantitative high throughput screen for small molecules that induce DNA re-replication in SW480 colon adenocarcinoma cells. 340,000 compounds, 1.8% hits. SW480 DNA re-replication, Hoechst DNA content imaging, 48 h. Potency, µM (doses to about 46.1 µM), for inactives: at the top dose re-replication activation, hits mostly activators; further: % of control where 0% means no effect; nearly all actives have a fitted effect of over 55% in size
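Readout is total intensity of Hoechst-stained nuclei, excited at 405 nm and collected at 500-530 nm. Compound treatment lasted 48 hr at 37 C in 5% CO2 before staining.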
KB-3-1 tox = qHTS assay for MDR1-selective chemotherapeutics: Primary screen using the parental adenocarcinoma cell KB-3-1. KB-3-1 viability, CellTiter-Glo ATP luminescence, 72 h. Potency, µM (top dose mostly 46.1 µM), hits mostly cytotoxic. 400,000 compounds, 1.4% hits; further: on the % scale 0 is the no-effect control and ±100 the full control effect; nearly all actives have a fitted effect of over 60% in size
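Using CellTiter-Glo luminescence, growth of non-resistant KB-3-1 adenocarcinoma cells is assessed 72 h after pin-tool compound addition at 37 °C. Normalized responses across the concentration series yield fitted curves.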
* marks the source's active call; other numbers are inactive results; i = inactive; ? = inconclusive; / = no result given; ! = not active in a repeat; [ ] = remark or other dose. The call rests on the fitted dose curve; in most records, active means well fitted curve in the direction sought with a large enough effect; inconclusive means small, poorly fitted or top-dose-only effect, or another doubt; inactive means no such curve, though single readings can be large; an effect the other way counts as inactive or inconclusive. Potency means the concentration at half of the fitted maximal effect.

SMILES	MCF10A rereplic	KB-V1 MDR tox	ELG1 repair inh	SW480 rereplic	KB-3-1 tox
COc1ccccc1OCc1ccc(C(=O)NC(C)(C)C)o1	-18%	i	-6%	-5%	i
CCC(=O)Nc1cc2[nH]c(=O)cc(C)c2cc1C	0.65µM*	i	-5%	-22%	i
CN1CCN(Cc2cccc(Oc3ccc(Cl)cc3)c2)CC1	-2%	i	?	1%	i
Cc1csc(SC(C)c2nc3scc(-c4ccccc4)c3c(=O)[nH]2)n1 (centres undefined)	?	9.2µM*	?	-29%	?
CCN(C(=O)c1cc2c(=O)[nH]c3ccc(C)cc3c2s1)c1ccc(F)cc1	16µM*	i	-8%	?	i
CCCN1CCc2c(sc(NC(=O)CCS(=O)(=O)c3ccccc3)c2C(=O)OC)C1	18µM*	i	4%	?	i
CCC(CC)C(=O)N1N=C(c2ccc(NS(C)(=O)=O)cc2)CC1c1ccccc1 (centres undefined)	?	?	?	-16%	i
COCCn1cnc2cc(C)c(C)cc21	2%	i	-10%	-7%	i
Cn1cc(C(C[N+](=O)[O-])c2ccccc2)c2ccccc21 (centres undefined)	13µM*	?	?	10µM*	?
CC(C)Cn1c(N)c(C(=O)COC(=O)c2c(F)cccc2F)c(=O)n(C)c1=O	0.52µM*	i	?	-56%	?
O=S(=O)(c1ccccc1)N(C1=NCCS1)S(=O)(=O)c1ccccc1	13%	21µM*	2%	0%	i
Cc1cc(NC(=O)c2noc3c2CCCC3)nn1Cc1ccc(Cl)cc1	-6%	18µM*	-25%	17%	?
CCOC1=C2CN(S(=O)(=O)c3ccc(C)cc3)[C@H](c3ccc(CC)cc3)C[C@@H]2N(S(=O)(=O)c2ccc(C)cc2)[C@H](c2ccccc2)C1	/	i	/	/	i
COc1cc(C(=O)Nc2ccccc2N2CCCCC2)cc(OC)c1OC	20%	i	21µM*	2%	i
Cc1nc2c(=O)n(C)c(=O)n(C)c2nc1Cl	1.8µM*	?	?	?	15µM*
O=[N+]([O-])c1cc([N+](=O)[O-])c(N2CCCCCC2)cc1NCCO	23%	9.2µM*	-10%	27%	i
O=[N+]([O-])c1ccc(COc2ccc(-c3[nH]ncc3-c3ccc(Cl)cc3)c(O)c2)cc1	23µM*	i	?	?	i
COc1cccc(CC2(CO)CCCN(Cc3[nH]c4ccc(C)cc4c3C)C2)c1 (centres undefined)	3.3µM*	?	8%	?	?
Cc1ccc(Nc2nc(NCc3ccco3)nc3nccnc23)cc1C	/	i	/	/	i
Cc1nnc(SCC(=O)N2c3ccccc3C(C)(c3ccccc3)CC2(C)C)s1 (centres undefined)	?	8.2µM*	-1%	6%	16µM*
CC(C)(C)C(=O)Nc1sc2c(c1-c1nc3ccccc3[nH]1)CCCC2	13µM*	i	3%	2%	i
Cn1c(=O)c2c(ncn2Cc2cc(-c3ccccc3)no2)n(C)c1=O	9%	?	18µM*	-1%	i
OC(CNCC1COc2ccccc2O1)COCc1cccs1 (centres undefined)	1%	21µM*	12%	-2%	?
O=c1[nH]c(=O)n([C@@H]2C[C@H](O)[C@H](CO)O2)cc1I	6%[20.6 µM]	/	/	-13%[20.6 µM]	/
O=C(C=C(C(=O)c1ccccc1)c1ccccc1)c1ccccc1	9%	i	/	?	i
SMILES	MCF10A rereplic	KB-V1 MDR tox	ELG1 repair inh	SW480 rereplic	KB-3-1 tox
CN(c1ccc(C(=O)N2CCOCC2)cc1[N+](=O)[O-])C1CCCCC1	0%	23µM*	?	-6%	i
CCC1(C)CC(C#N)(C#N)C(=O)NC1=O (centres undefined)	/	i	/	/	i
CC(C)(C)c1ccc(C(=O)Nc2ccc(Oc3cccnc3)nc2)cc1	25%	?	2.1µM*	-2%	?
COc1cc(OC)cc(C(=O)NC(C(=O)Nc2ccc3c(c2)OCCO3)C(C)C)c1 (centres undefined)	10%	i	?	-10%	i
COc1ccc(CNC(=O)c2cc3cccc(O)c3oc2=N)cc1	-1%	i	9%	0%	i
CC(=O)c1cccc(CN2CCC(CO)(CCCc3ccccc3)CC2)c1	12%	?	-5%	-3%	i
O=C(Nc1ccc2c(c1)OCCO2)C1c2ccccc2OCC(=O)N1CCCN1CCOCC1 (centres undefined)	/	i	/	/	i
CCn1c(=N)n(CC(=O)OC)c2ccccc21	11%	i	2%	-6%	i
COc1cccc(N2CCN(C(=O)c3ccc(CS(=O)Cc4ccc(C)cc4)o3)CC2)c1 (centres undefined)	0%	?	15µM*	-8%	i
COc1ccc(C(=O)N(C)Cc2ccccc2F)cc1S(=O)(=O)N1CCCC1	-5%	i	5%	-6%	i
COc1ccc(NS(=O)(=O)c2ccc(Cl)c(NC(=O)c3cccnc3Cl)c2)cc1	12%	21µM*	?	14%	i
S=C(NN=C(c1ccccc1)c1ccccn1)N(Cc1ccccn1)Cc1ccccn1	?	i	/	?	?
C[C@@H]1CCCCO[C@H](CN(C)Cc2ccc(C(F)(F)F)cc2)[C@H](C)CN([C@@H](C)CO)C(=O)c2cc(NC(=O)Cc3ccccc3)ccc2O1	/	26µM*	/	/	?
CN1/C(=C\C(=O)c2ccco2)C(C)(C)c2ccccc21	?	?	?	23µM*	21µM*
O=CN1CCN(C=O)C(O)C1O (centres undefined)	5%	/	/	-13%	/
CCCCCCCCCCCCCC[N+](C)(C)C	46%	/	/	?	/
CC(C)N1CCCC(C)(C(=O)Nc2ccccc2)C1 (centres undefined)	/	i	/	/	i
COc1ccccc1N1CCN(S(=O)(=O)c2ccc3nc(-c4ccccc4)[nH]c3c2)CC1	26µM*!	?	?	-4%	i
Cc1c(N=Nc2ccc(O)cc2)c(=O)n(-c2ccccc2)n1C	-1%	i	-2%	-8%	i
